Measurements published in PubChem BioAssay (EPA / NIEHS).
Calls of active or inactive are those of the source. The calls were made as follows: active = hit-call score of the fitted dose curve at least 0.9, where 1 is the maximum; inactive = score below 0.9.

Molecular target: Signal transducer and activator of transcription 3 (Homo sapiens) (UniProt P40763)
Assay: ATG_STAT3_CIS: Attagene CIS-FACTORIAL HepG2 Assay for human Signal Transducer and Activator of Transcription 3 (STAT3) (AID 2282963)
Details: HepG2, Attagene cis-factorial STAT3 reporter transcription; actives raise or lower the signal
Experimental: ATG_CIS is a cell-based, multiplexed-readout assay that uses HepG2, a human liver cell line, with measurements taken at 24 hours after chemical dosing in a 24-well plate.ATG_STAT3_CIS is one of 52 assay component(s) measured or calculated from the ATG_CIS assay. It is designed to make measurements of mRNA induction, a form of inducible reporter, as detected with fluorescence intensity signals by Reverse transcription polymerase chain reaction (RT-PCR) and Capillary electrophoresis technology.Data from the assay component ATG_STAT3_CIS was analyzed into 1 assay endpoint. This assay endpoint, ATG_STAT3_CIS, was analyzed with bidirectional fitting relative to DMSO as the negative control and baseline of activity. Using a type of inducible reporter, measures of mRNA for gain or loss-of-signal activity can be used to understand the reporter gene at the transcription factor-level as they relate to the gene STAT3. Furthermore, this assay endpoint can be referred to as a primary readout, because this assay has produced multiple assay endpoints where this one serves a reporter gene function. To generalize the intended target to other relatable targets, this assay endpoint is annotated to the dna binding intended target family, where the subfamily is stat protein.
Human liver HepG2 cells are transiently transfected with multiple reporter transcription units (MRTUs) in 6-well plates using FuGene 6 reagent (Roche; 3 ml FuGene/1 mg DNA). The MRTU constructs are regulated by a cis-regulating element (promoter). […] A major difference between the CIS and TRANS system is that in CIS activities of endogenous TFs are measured, whereas the TRANS assay evaluates changes in activities of exogenous, chimeric NR-Gal4 proteins. […] At the end of 24 hour incubation, total RNA was isolated using TriZol reagent (Invitrogen). The isolated RNA is then reverse-transcribed using oligo(dT) primer and Mo-MLV reverse transcriptase (Invitrogen) with DNAse I (Ambion) treatment for 30 min. The one-tenth of the produced cDNA was amplified by PCR using Taq DNA polymerase (Invitrogen) and two reporter sequence-specific primers. The PCR products were fluorescently labeled by primer extension with 6-arboxyfluorescein (6-FAM) 5'-labeled reporter sequence-specific primer (2 min at 95 C, 20 s at 68 C and 10 min at 72 C) and these products were digested with 5U of HpaI (New England Biolabs) for 2h at 37 C. The fragments were purified using Qiaquick PCR columns (Qiagen), analyzed on an ABI 3130xL genetic analyzer (Applied Biosystems) with peak positions identified by using a set of X-rhodamine (ROX)-labeled MapMarker1000 molecular weight standards (BioVentures). The raw capillary electrophoresis data was processed using Attagraph software (Attagene).

Signal transducer and activator of transcription 3 (Homo sapiens), sequence (P40763 whole entry, looked up): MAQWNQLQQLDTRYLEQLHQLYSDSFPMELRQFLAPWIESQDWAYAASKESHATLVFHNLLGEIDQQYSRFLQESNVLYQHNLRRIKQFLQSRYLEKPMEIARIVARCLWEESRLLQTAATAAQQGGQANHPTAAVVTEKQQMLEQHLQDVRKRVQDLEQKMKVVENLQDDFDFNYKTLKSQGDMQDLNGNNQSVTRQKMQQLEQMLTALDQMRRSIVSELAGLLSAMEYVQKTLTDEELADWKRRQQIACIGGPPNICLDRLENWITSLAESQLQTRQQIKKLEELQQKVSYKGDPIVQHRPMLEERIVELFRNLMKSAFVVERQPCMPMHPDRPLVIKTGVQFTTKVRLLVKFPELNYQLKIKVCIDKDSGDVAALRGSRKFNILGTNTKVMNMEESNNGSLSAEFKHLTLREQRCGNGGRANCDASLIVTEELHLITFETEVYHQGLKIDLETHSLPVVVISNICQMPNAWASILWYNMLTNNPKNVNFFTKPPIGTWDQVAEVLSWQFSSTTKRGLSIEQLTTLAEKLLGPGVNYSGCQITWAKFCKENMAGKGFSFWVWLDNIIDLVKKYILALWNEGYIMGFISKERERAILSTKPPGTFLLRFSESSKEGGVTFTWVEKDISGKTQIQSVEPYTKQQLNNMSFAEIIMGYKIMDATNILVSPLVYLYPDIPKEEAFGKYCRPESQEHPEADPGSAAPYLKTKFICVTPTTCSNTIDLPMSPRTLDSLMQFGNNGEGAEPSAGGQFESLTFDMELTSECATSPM

outcome, inactive:
C=CC(C)(C)C
O=C(O)C(c1ccc(Cl)cc1)c1ccc(Cl)cc1
CCCCCCCC[N+](C)(CCCCCCCC)CCCCCCCC
CC(C)C(=O)C(C)C
CC[C@H]1OC(=O)[C@H](C)[C@@H](O[C@H]2C[C@@](C)(OC)[C@@H](O)[C@H](C)O2)[C@H](C)[C@@H](O[C@@H]2O[C@H](C)C[C@H](N(C)C)[C@H]2O)[C@](C)(O)C[C@@H](C)C(=NOCOCCOC)[C@H](C)[C@@H](O)[C@]1(C)O
O=S(=O)(Oc1ccc(Cl)cc1Cl)c1ccccc1
COc1ccc([C@@H]2CC(=O)c3c(O)cc(O[C@@H]4O[C@H](CO[C@@H]5O[C@@H](C)[C@H](O)[C@@H](O)[C@H]5O)[C@@H](O)[C@H](O)[C@H]4O)cc3O2)cc1OC
C=CC(=O)OCCOC(=O)C=C
O=C(c1ccccc1)c1ccc(O)c(O)c1O
C1CN(SSN2CCOCC2)CCO1
O=C(O)c1cc2ccccc2nc1C(=O)O
C=C(C)C(=O)OCCOc1ccccc1
CCCOCCOCCOCCO
CC(=O)C=CC1C(C)=CCC(C)C1(C)C (stereo not given)
C[C@]12C=CC(=O)C=C1CC[C@@H]1[C@@H]2[C@@H](O)C[C@@]2(C)[C@H]1CC[C@]2(O)C(=O)CO
O=c1c2ccccc2nnn1CCl
CCCCCCCCCCCCCCCC[n+]1ccccc1
CCCCCCCC/C=C\CCCCCCCC(=O)OCCO
O=c1[nH]nc(-c2ccc([N+](=O)[O-])o2)o1
CC(C)(c1cc(Br)c(OCCO)c(Br)c1)c1cc(Br)c(OCCO)c(Br)c1
C=CCCCCCCCCC(=O)OCCCC
ON(Cc1ccccc1)Cc1ccccc1
O=C(Nc1ccccc1)c1ccccc1O
CO[Si](OC)(OC)c1ccccc1
CCCc1ccc(OC)cc1
CC=CCO
NC(=O)OCC(COC(N)=O)c1ccccc1
CCCCCC/C=C\CCCCCCCC(=O)O
O=C(O)CCCC[C@@H]1SC[C@@H]2NC(=O)N[C@@H]21
O=C1CCCC1
CN(C)c1ccc(N=Nc2ccccc2C(=O)O)cc1
CCCCCc1ccc(Cl)cc1
Nc1nc2ccccc2[nH]1
CCCCCCCCCCCCCCCC[N+](C)(C)CC
FC(F)=C(F)OC(F)(F)C(F)(F)C(F)(F)F
CC(C)c1ccc(C#N)cc1
NC(=O)C1CO1 (stereo not given)
Cc1cc(O)c(Cl)c(C)c1Cl
CNC(=S)N(C)C
O=C(O)CCCCCCCCCC(=O)O
